Data from ChEMBL document CHEMBL1157539, “Thousands of chemical starting points for antimalarial lead identification” (Nature, 2010).

Legend:
Type in all cases: functional
[1] = test system: Plasmodium falciparum; assay: GSK_TCMDC: Inhibition of Plasmodium falciparum 3D7 in whole red blood cells, using parasite LDH activity as an index of growth. Test compounds present at 2uM
[2] = test system: Plasmodium falciparum; assay: GSK_TCMDC: Inhibition of Plasmodium falciparum Dd2 in whole red blood cells, using parasite LDH activity as an index of growth. Test compounds present at 2uM
[3] = test system: HepG2; assay: GSK_TCMDC: Percent inhibition of human HepG2 cell line. Test compounds present at 10uM.

Row | Compound | Inhibition [1] [%] | Inhibition [2] [%] | Inhibition [3] [%]
1 | COc1cc2c(cc1C(F)(F)F)N(C(=O)Nc1cc(F)cc(-c3cncnc3)c1)CC2 | 97 | 52 | 15
2 | Br.CC1(C)NC(N)=NC(=N)N1OCCCOc1ccccc1N | 93 | 95 | 70
3 | COc1c(C2CCN(CCCCNC(=O)c3ccc(-c4ccc(Cl)cc4)c(OCC(N)=O)c3)CC2)ccc2c1CCCC2 | 97 | 11 | 43
4 | O=C(O)C(F)(F)F.c1cc(CNCCc2ccncc2)cc(-c2cccc(-c3nc4ccccc4[nH]3)c2)c1 | 100 | 88 | 21
5 | CC(=O)Nc1cccc(-c2cnc(N)c3cc(-c4ccc5c(c4)OCO5)ccc23)c1 | 99 | 93 | 100
6 | CC(=O)Nc1ncc(C(=O)Nc2cccc(-c3ccc(-c4nc5cc(C(F)(F)F)ccc5[nH]4)cc3)c2)s1 | 100 | 94 | 83
7 | Oc1ccc(CCNCc2ccc(OCc3ccccc3)c(OCc3ccccc3)c2)cc1 | 88 | 9 | 31
8 | Cl.O=C(Nc1ccc(NC2=NCCN2)cc1)Nc1ccc(NC2=NCCN2)cc1 | 88 | 72 | 0
9 | CC(C)c1cn2c3c(cc(C(=O)N[C@@H](Cc4ccccc4)[C@H](O)CNC4CCCCC4)cc13)N(C)S(=O)(=O)CC2.O=CO | 98 | 99 | 9
10 | Cc1cccc(C(=O)Nc2ccnc(N3CCC(N(C)Cc4ccc(C#N)cc4)CC3)c2)c1.O=C(O)C(F)(F)F | 94 | 6 | 12
11 | CN(C)CCOc1cc(O)c2c(c1)OC(C)(C)C=C2c1cccs1 | 99 | 10 | 29
12 | CC(C)N1CCC(N(Cc2ccc(-c3ccc(C(F)(F)F)cc3)cc2)C(=O)Cn2c(CCc3cccc(F)c3F)nc(=O)c3cccnc32)CC1.O=C(O)C(O)C(O)C(=O)O | 100 | 80 | 100
13 | CCC1(c2ccccc2)N=C(N)N(CCCc2ccccc2)C1=O (centres undefined) | 90 | 96 | 17
14 | CN(C(=O)c1nn(-c2ccccn2)c2nccc(-c3cccs3)c12)C1CCCCC1 | 87 | 1 | 4
15 | N#Cc1ccc(NC(=O)c2ccc(C(=O)NCCCCN3CCC(c4ccc5c(c4OCCOC4CCCCO4)CCCC5)CC3)cc2)cc1 (centres undefined) | 99 | 97 | 72
16 | COc1ccc(C(C)Nc2nc(N)c3cc(OC)c(OC)cc3n2)cc1.Cl (centres undefined) | 100 | 28 | 23
17 | CCN(CCNc1nc(NCCc2cnc[nH]2)nc(N(CCC#N)Cc2ccccc2)n1)c1cccc(C)c1 | 100 | 92 | 13
18 | COC(=O)c1cccc(CNCc2ccc(-c3ccc(-c4nc5cc(F)ccc5[nH]4)cc3)cc2)c1.O=C(O)C(F)(F)F | 100 | 95 | 8
19 | CCCc1cc(=O)[nH]c(-n2nc(C)cc2NC(=O)C(CC)c2ccccc2)n1 (centres undefined) | 94 | 63 | 41
20 | NC(=O)C1CCN(Cc2cccc(-c3ccc(-c4nc5cc(C(F)(F)F)ccc5[nH]4)cc3)c2)CC1.O=C(O)C(F)(F)F | 100 | 94 | 7
21 | Cc1nc(-c2cccc3c(NC(=O)N4CCc5cc6nccc(N7CCN(C)CC7)c6cc54)cccc23)no1.Cl | 100 | 97 | 45
22 | COc1ccc2nc3cc(Cl)ccc3c(NCCc3ccccc3)c2c1.Cl | 94 | 82 | 0
23 | COc1cccc(-c2cccc(-c3ccc(NC(=O)c4ccc([N+](=O)[O-])o4)cc3)n2)c1 | 97 | 94 | 98
24 | Cl.c1ccc(Oc2ccc(Nc3ccnc4c(-c5ccccn5)cccc34)cc2)cc1 | 100 | 58 | 31
25 | CCOc1ccc(C(C)NC(=O)Nc2ccccc2)cc1OCC (centres undefined) | 96 | 95 | 14
26 | Clc1ccc(Sc2cncnc2N2CCOCC2)cc1 | 95 | 0 | 66
27 | COc1cc(OC)c(OC)cc1C=NN=c1cc(C)[nH]c2ccccc12 | 100 | 95 | 5
28 | Cc1cc(NCCCCCCN)nc(Nc2ccc(Cl)cc2)n1 | 100 | 26 | 25
